In general, % Inhibition refers to the relative decrease from the control value, in per cent.

Hit rate of the full screen: of about 4,800 compounds, about 410 (8.5%) showed an effect of 50% or more. The sample holds strong results, similar compounds and a random draw of the others, so the mix is not that of the screen.

This is an account of results in ChEMBL document CHEMBL4888484, “Replenishing the malaria drug discovery pipeline: Screening and hit evaluation of the MMV Hit Generation Library 1 (HGL1) against asexual blood stage Plasmodium falciparum ,using a nano luciferase reporter read-out” (2022).

This assay has as its system Plasmodium falciparum. Put plainly: Confirmatory screen in NF54 pLDH assay, in single point, at 2uM, 72h. The assay is classed as functional, Erythrocyte. As to conditions: timepoint 72 hour.
With `N#Cc1c(CN2CCOCC2)cc(=O)n2c1[nH]c1ccccc12`, the “% Inhibition” value amounted to 0%. Take `O=C(c1cncc(Br)c1)N1CC[C@H](c2nc(C3CCOCC3)no2)C1`: the “% Inhibition” value was 10%. To `CN(CCCNC(=O)C(=O)Nc1ccn(C)n1)c1cccc(F)c1` belongs 10%; to `COc1cc(C=C(C(=O)Nc2ccccc2F)C(=O)Nc2ccccc2F)ccc1OCC(=O)Nc1cccc(C(F)(F)F)c1`, -18%; to `O=C1C2C(Cc3ccccc3)NC3(C(=O)Nc4ccccc43)C2C(=O)N1c1cccc(C(F)(F)F)c1` (stereo unspecified), 6%. In the case of `COc1ccc(-c2nccn3cc(C(=O)N4CCCCCC4)nc23)cc1`, the “% Inhibition” value worked out at 4%. To `COc1ccc(-n2ncc3c(NCCNC(=O)c4ccccc4Cl)nc(C)nc32)cc1` belongs -27%; to `Cc1ccc(C)c(-n2cnc(=O)n2[C@H]2CCN(C3CC3)C2=O)c1`, 51%.

For `O=C(NC1=NN2C(=NC(c3ccc(Cl)cc3)=C[C@H]2c2ccc(F)cc2)N1)c1ccc(Cl)cc1`, the “% Inhibition” value stood at 13%. On to `C[C@]1(C(=O)O)Nc2ccccc2-c2nc(=O)c(-c3ccccc3)nn21`, for which the “% Inhibition” value is listed as 9%.

For the compound `O=S(=O)(c1ccc(Cl)cc1)n1ccc(C2CC2)n1`, the “% Inhibition” value was 4%. Turning to `c1ccc2oc(-c3ccnc4nncn34)cc2c1`, the “% Inhibition” value was 3%. With `COCCN(Cc1c(-c2ccccc2)noc1N1CCN(C)CC1)C(=O)c1ccc(C)cc1`, the “% Inhibition” value came to 12%.

Consider `O=C(O)C1CCC(=O)N(C2CC2)C1c1ccccc1` (stereo unspecified), for which the “% Inhibition” value is given as 10%.

For the compound `N#Cc1ccc2c(c1)N(Cc1ccccc1F)C(=O)[C@@H]1CCCN21`, the “% Inhibition” value is reported as 7%. Turning to `CCN1C(=O)Cc2cc(NC(=O)c3ccc(Br)o3)ccc21`, the “% Inhibition” value came to 12%. To `Oc1cc(-c2ccc(F)cc2)nn1-c1nc2ccccc2[nH]1` belongs -11%.

For the compound `CNc1nc(Nc2ccc3c(c2)OCCO3)nc2ccccc12`, the “% Inhibition” value came out at 103%. In the case of `COc1cccc(CNCCN2CCOCC2)c1OCc1ccc(Cl)cc1Cl`, the “% Inhibition” value was 11%. In the case of `C(=C\c1cc(/C=C/c2ccccc2)n2nnnc2n1)/c1ccccc1`, the “% Inhibition” value is 5%.

As for `COC(=O)c1nc(NC(=O)C2(C)CCCC2)sc1C(C)C`, the “% Inhibition” value is on record as -9%. To `COc1ccc(CC(=O)NCc2nnc3n2CCC3)cc1` belongs 9%; to `Cc1oc(-c2ccn[nH]2)cc1S(=O)(=O)Nc1cccc(Cl)c1`, 4%.

In the case of `COc1ccc(C2=NN(C(C#N)c3cccc(OC)c3O)C(c3ccccc3)C2)cc1` (stereo unspecified), the “% Inhibition” value turned out to be 3%. As to `Cc1cc2nc(C)c(=O)n(Cc3ccc(C(=O)NCc4ccco4)cc3)c2cc1C`, the “% Inhibition” value came to 8%. To `CCOC(=O)c1c(CN2CCCC2)n(C)c2cc(-c3cccnc3)c(O)c(Cn3ccnc3)c12` belongs 68%; to `COc1ccc(NC(=O)N2C[C@@H]3C[C@H](NS(=O)(=O)c4ccccc4)[C@H]2C3)c(C)c1`, 3%.

On to `CC1(C)CC(=O)C2(Cc3ccccc3N3CCN(Cc4ccccc4)C[C@H]32)C(=O)C1`, for which the “% Inhibition” value was 12%. For `COc1ccccc1CC(=O)NC[C@H](C)O`, the “% Inhibition” value is 14%. Regarding `CC[C@H]1C[C@@H]1CNC(=O)c1cccc(NC(=O)c2ccco2)c1`, the “% Inhibition” value was determined as -2%.

Take `O=C(CCC1CCCCC1)Nc1ncccn1`: the “% Inhibition” value turned out to be -9%. For `COc1ccc2c(c1)[n+](CC(=O)c1ccc(-c3ccc(Br)cc3)cc1)c(CO)n2C`, the “% Inhibition” value is 54%. On to `Cc1cccnc1C(F)(F)C(=O)Nc1cc(C)c(O)c(C)c1`, for which the “% Inhibition” value is 11%. On to `CCn1cc(S(=O)(=O)N2CC(Oc3cccc(-c4nc(C)no4)c3)C2)cn1`, for which the “% Inhibition” value is reported as 7%. As to `O=C1CCC(C(=O)N2CCC[C@H]2c2ccncc2)=NN1c1ccccc1`, the “% Inhibition” value worked out at -11%. Regarding `COc1ccccc1C1c2[nH]c3ccccc3c2C[C@H]2C(=O)N(CC(O)c3ccccc3)CC(=O)N12` (stereo partly specified), the “% Inhibition” value came out at 12%.

For the compound `O=C(Nc1nncs1)NC(C1CC1)C1CC1`, the “% Inhibition” value was 5%. Turning to `Cc1nn(-c2ncccn2)c2c1[C@@H](c1ccccc1)CC(=O)N2`, the “% Inhibition” value is recorded as -15%. To `COc1cccc(CNC(C)(C)C)c1OCC(=O)NC(C)(C)C` belongs -4%. Regarding `Cc1ccccc1N1C2=CCCCCN2C[C@]1(O)c1ccc(Br)cc1`, the “% Inhibition” value amounted to 14%. Turning to `CC(C)c1nc(C(=O)Nc2ccccc2CN2CCNC2=O)cs1`, the “% Inhibition” value is recorded as 5%. As to `COc1ccc(N(C)S(=O)(=O)c2ccsc2-c2nc(-c3cccnc3)no2)cc1Cl`, the “% Inhibition” value is on record as -2%.

In the case of `Cc1cccc(Nc2nc(-c3cnc(N4CCN(C)CC4)nc3C)cc(=O)[nH]2)c1`, the “% Inhibition” value is 4%. In the case of `CCOc1cc([C@H]2Nc3ccccc3C(=O)N2c2ccccc2)ccc1OCc1ccc(F)cc1`, the “% Inhibition” value is -4%.

Turning to `Clc1ccc2c(c1)CC[C@@H]2NCc1nnc2n1CCC2`, the “% Inhibition” value amounted to 3%. In the case of `COc1ccc(C)cc1NC(=O)[C@H]1CCCN(c2cn[nH]c(=O)c2)C1`, the “% Inhibition” value is -8%.

On to `CCCC(=O)N1CCC(OC(=O)c2cnc3ccc(F)cc3c2)CC1`, for which the “% Inhibition” value is on record as -10%. On to `CC(C)(C)C(=O)/C(=N\OC(=O)Nc1ccc(Cl)cc1)n1cncn1`, for which the “% Inhibition” value was determined as 0%. As for `CCn1nc(-n2cnnc2)c(NS(=O)(=O)c2cccc(Cl)c2)c1C`, the figure is 3%; as for `Cc1sc2nc(-c3ccccn3)nc(NCC(=O)N3CCC(O)CC3)c2c1-c1ccccc1`, 23%; as for `CC(C)c1ccc2ncnc(N[C@H]3CCc4[nH]cnc4C3)c2c1`, 101%. `Cc1ccc2nc(-c3cccc(NC(=O)c4ccc5c(c4)OCO5)c3)oc2c1`: the “% Inhibition” value was -7%. For `Oc1ccccc1CCN[C@H]1CCc2ccc(F)cc21`, the “% Inhibition” value came to 95%. With `COc1ccc(Cl)cc1C(=O)Nc1cc(C2CC2)nn1-c1nc(C)cc(=O)[nH]1`, the “% Inhibition” value came out at 72%. In the case of `C[C@H]1CCN(c2nc(-c3ccccn3)nc3c2CCC3)C1`, the “% Inhibition” value was found to be 93%. To `CC(C)O[C@@H]1CCN(C[C@H](O)c2ccc(C(F)(F)F)cc2)C1` belongs 42%.

Consider `CC[C@@]1(C)CCCN(C(=O)Cc2c(C)noc2Cl)C1`, for which the “% Inhibition” value worked out at 87%.

Take `COc1cccc(-c2cc3c(N4CCN(c5ccccn5)CC4)nccn3n2)c1`: the “% Inhibition” value is on record as 4%. Turning to `COc1cc(N2CCn3c(nc4cc(Cl)ccc43)C2)ccc1NC(=O)c1ccccc1OC`, the “% Inhibition” value is reported as -10%. For `O=C(CC1CCOCC1)N1CCN(C(=O)c2ccco2)CC1`, the “% Inhibition” value is -18%. `O=C(NCC1CC1)c1cn[nH]c1-c1ccccc1`: the “% Inhibition” value is 1%. As for `CCN(C(C)=O)c1nc(CN2C(=O)N[C@](C)(c3ccc(F)cc3Br)C2=O)cs1`, the “% Inhibition” value came to 9%. As for `Cc1c(NC(=O)C(F)(F)[C@@]2(F)OC(F)(F)C(F)(F)C2(F)F)c(=O)n(-c2ccccc2)n1C`, the “% Inhibition” value is -16%.

In the case of `O=c1[nH]c(=O)n(Cc2nc(-c3ccco3)no2)cc1Cl`, the “% Inhibition” value came out at 3%. Consider `CC(=O)N(Cc1ccccc1)c1ccc2c(c1)nc(Cn1nc(C)cc1C)n2C`, for which the “% Inhibition” value is 5%.

Turning to `Cc1noc(C)c1CNc1cc(S(=O)(=O)N2CCCCC2)ccc1Oc1ccccc1`, the “% Inhibition” value is given as 14%. As for `Oc1ccc(-n2c(-c3ccccc3)ccc2-c2ccccc2)cc1`, the figure is 12%; as for `O[C@](C#CCN1CCOCC1)(c1ccccc1)C1CC1`, 14%. Turning to `Cc1ccc(Nc2c(C(=O)NCc3ccc(F)cc3)cnc3c2c(C)nn3C)cc1`, the “% Inhibition” value was -5%. As for `CCn1c(=O)c(N2CCN(C(=O)Nc3ccc(OC)cc3OC)CC2)nc2cccnc21`, the figure is -17%; as for `Cc1nnc(CC(=O)NC2CC(OCc3ccccc3)C2(C)C)o1` (stereo unspecified), 8%. As for `COc1cccc(-c2noc3nc(C)cc(C(=O)NCCCn4ccc(C)n4)c23)c1`, the “% Inhibition” value is 11%. For `O=C(CCc1nc2ccccc2c(=O)[nH]1)Nc1ccc(-n2cnnn2)cc1`, the “% Inhibition” value is on record as 6%. To `O=C1c2cc3ccccc3c(-c3ccccc3)c2C(=O)N1c1ccccc1` belongs -16%; to `CC(C)c1nnc(Cn2nnc(-c3ccncn3)n2)s1`, -12%. As for `COc1ccccc1C(=O)NC1=C(C)Nc2ncnn2[C@H]1c1c[nH]c2ccccc12`, the figure is -5%; as for `O=C(Nc1ccc(N2CCOCC2)c(F)c1)OCc1ccccc1`, 2%; as for `CN(C)C(=O)NCC1(NC(=O)N(C)C)CCC1`, 5%. For `COc1ccc(NC(=O)c2cc3c(C)nn(-c4ccccc4)c3s2)cn1`, the “% Inhibition” value was 9%. On to `Cc1nsc2ncn(C[C@H](O)COCc3ccco3)c(=O)c12`, for which the “% Inhibition” value was 8%. In the case of `CN1CC[C@H](CN(C)Cc2ccc3cc(O)ccc3c2)C1`, the “% Inhibition” value is on record as 36%. `COc1ccc(CC(=N)Nc2cc3cc(OC)c(OC)cc3c(Cc3ccc(OC)c(OC)c3)n2)cc1OC`: the “% Inhibition” value was determined as 89%. As for `O=C(NCc1cccc(C(F)(F)F)c1)c1csc(C(=O)NC2CCCC2)n1`, the figure is -3%. As for `COC(=O)c1cc(S(=O)(=O)NCCc2csc(C)n2)cc(F)c1F`, the “% Inhibition” value was determined as -8%. `COc1ccc(F)cc1S(=O)(=O)N1CCc2noc(N)c2C1`: the “% Inhibition” value came to 63%. To `COc1cccc(CC(=O)N2CCc3nc(N4CCC(C)CC4)nc(Oc4ccccc4OC)c3C2)c1` belongs 61%; to `O=C(Cn1c(Cc2ccc(Cl)cc2)nc2ccccc21)Nc1ccccc1`, 9%; to `COC(=O)C1(NC(=O)c2scnc2C)CCCCC1`, -5%. On to `CCCCN1CCN(C(=O)CN2CCN(Cc3ccc(F)cc3Cl)C2=O)CC1`, for which the “% Inhibition” value worked out at 1%.

As for `O=C1C[C@H](c2cccnc2)c2cnn(C3CCCC3)c2N1`, the “% Inhibition” value is given as 16%. As to `Cc1ccc(-c2nc3ncccn3c2Nc2ccc3c(c2)OCCO3)o1`, the “% Inhibition” value was -4%. Regarding `C[C@@H](C1CCCC1)N1C(=O)NC(CC(F)(F)F)C1=O` (stereo partly specified), the “% Inhibition” value was -23%. Take `Cc1cc([C@H](Nc2ccccn2)c2ccccc2)c(NC(=O)c2ccccc2)s1`: the “% Inhibition” value was 3%.

Turning to `Cc1cc(N)nc(Nc2ccc(Nc3ccccc3)cc2)n1`, the “% Inhibition” value was 97%.

For the compound `O=C(NCc1ccc2c(c1)OCO2)C(F)(F)C(F)(F)C(F)(F)C(F)(F)C(=O)NCc1ccc2c(c1)OCO2`, the “% Inhibition” value amounted to -19%. Consider `Cc1oc(-c2ccc(C(=O)Nc3cccc(Cl)c3C)cc2)nc1COc1ccccc1`, for which the “% Inhibition” value is recorded as 9%. To `Cc1cc(F)ccc1NC(=O)Cn1nc(C2CC2)c2c(C(F)F)cc(=O)[nH]c21` belongs 9%; to `Fc1ccc(COc2cccc(CNCCN3CCOCC3)c2)cc1`, -3%; to `Cc1cccc(CN(Cc2cccc(C)n2)C[C@H]2CCCCO2)n1`, 90%.

Turning to `N#Cc1cc(O)c(-c2c(O)n[nH]c2-c2ccccc2)cc1C#N`, the “% Inhibition” value was 10%.

As for `O=C(Nc1ccc2c(c1)c1cc(Br)ccc1n2Cc1ccccc1)c1ccccc1`, the “% Inhibition” value worked out at 6%.
